Experiment [1] is described as follows: compounds binding Alexa647 anti-His antibody – biochemical, small-molecule microarray, 635 nm fluorescence, artefact control for SMM control protein annotation, primary screen (AID 1128).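 Also: score merges feature fluorescence with signal-to-noise for each printed compound spot.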 Particulars: higher = more signal.
The test system of experiment [2] is Human papillomavirus type 1a E7 protein (residues 1-88). As to the kind of experiment: HPV1a E7 small-molecule binders, primary screen, biochemical, small-molecule microarray, residues 1-88, 635 nm (AID 1129). Particulars: small-molecule microarray binding, fluorescence 635 nm; higher = more signal.
The target in experiment [3] is Focal adhesion kinase 1 (Homo sapiens) (UniProt Q05397). As to the kind of experiment: PTK2 protein binding on printed compound slides – biochemical, small-molecule microarray, 635/667 nm fluorescence, BSA, DTT, primary screen (AID 1130).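 Also: composite of spot emission at 667 nm and signal to noise over triplicate slides.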 Particulars: 635 nm fluorescence, higher = more signal.
Experiment [4] deals with Fibrinogen (Alexa647-labelled). Briefly: Alexa647-fibrinogen binding to printed small molecules – biochemical, small-molecule microarray, 635/667 nm fluorescence, artefact control for SMM control-protein annotation, profiling panel (AID 1131).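 Also: z-score merges 667 nm fluorescence with per-spot signal-to-noise over triplicate slides.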 Particulars: fibrinogen-A647 binding fluorescence, higher = more signal.
Experiment [5] deals with Follistatin (Homo sapiens) (UniProt P19883). Briefly: FST protein binding to printed compounds – biochemical, small-molecule microarray, 635/667 nm fluorescence, primary screen (AID 1132). Particulars: 635 nm fluorescence, higher = more signal.
Experiment [6] concerns the target Fibroblast growth factor 2 (Homo sapiens) (UniProt P09038). As to the kind of experiment: basic fibroblast growth factor binding to printed compounds – biochemical, small-molecule microarray, 635/667 nm fluorescence, primary screen (AID 1133). Particulars: FGF2, fluorescence 635/667, higher = more signal.
The nature of experiment [7]: JC-1 mitochondrial potential readout, lung cancer cells – cell-based, A549, JC-1 fluorescence, basal, 24 h, 100 nL, profiling panel (AID 1138).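 Also: A549 lung adenocarcinoma cells under basal conditions with no added stimulus; test concentration not given here.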 Particulars: higher = more signal.
The subject of a further experiment is Lefty1. Briefly: Lefty1 protein binding to printed compounds – biochemical, small-molecule microarray, 635/667 nm fluorescence, primary screen (AID 1139). Particulars: fluorescence 635/667, higher = more signal.
The test system of experiment [8] is wheat germ agglutinin (Triticum aestivum), Alexa647-labelled. As to the kind of experiment: Alexa647-WGA lectin binding to printed small molecules – biochemical, small-molecule microarray, 635/667 nm fluorescence, artefact control for SMM control-protein annotation, profiling panel (AID 1140).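 Also: score merges 667 nm feature emission with signal to noise over triplicate slides.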 Particulars: WGA-A647 binding, 635 nm fluorescence, higher = more signal.

Experiment [9] concerns the target Luciferin 4-monooxygenase (Photinus pyralis) (UniProt P08659). Briefly: inhibition of purified Photinus pyralis luciferase – biochemical, luminescence, purified enzyme, 2006 set, primary screen (AID 1141).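 Also: cell-free assay with purified firefly luciferase at 100 ng per well in PBS; test concentration not given here.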 Particulars: purified firefly luciferase, SteadyGlo luminescence, 30 min; higher = more signal, called active from +8 up or from −8 down.

Calls of active or inactive are those of the source.

Sequence of Focal adhesion kinase 1 (Homo sapiens) (Q05397 whole entry, looked up): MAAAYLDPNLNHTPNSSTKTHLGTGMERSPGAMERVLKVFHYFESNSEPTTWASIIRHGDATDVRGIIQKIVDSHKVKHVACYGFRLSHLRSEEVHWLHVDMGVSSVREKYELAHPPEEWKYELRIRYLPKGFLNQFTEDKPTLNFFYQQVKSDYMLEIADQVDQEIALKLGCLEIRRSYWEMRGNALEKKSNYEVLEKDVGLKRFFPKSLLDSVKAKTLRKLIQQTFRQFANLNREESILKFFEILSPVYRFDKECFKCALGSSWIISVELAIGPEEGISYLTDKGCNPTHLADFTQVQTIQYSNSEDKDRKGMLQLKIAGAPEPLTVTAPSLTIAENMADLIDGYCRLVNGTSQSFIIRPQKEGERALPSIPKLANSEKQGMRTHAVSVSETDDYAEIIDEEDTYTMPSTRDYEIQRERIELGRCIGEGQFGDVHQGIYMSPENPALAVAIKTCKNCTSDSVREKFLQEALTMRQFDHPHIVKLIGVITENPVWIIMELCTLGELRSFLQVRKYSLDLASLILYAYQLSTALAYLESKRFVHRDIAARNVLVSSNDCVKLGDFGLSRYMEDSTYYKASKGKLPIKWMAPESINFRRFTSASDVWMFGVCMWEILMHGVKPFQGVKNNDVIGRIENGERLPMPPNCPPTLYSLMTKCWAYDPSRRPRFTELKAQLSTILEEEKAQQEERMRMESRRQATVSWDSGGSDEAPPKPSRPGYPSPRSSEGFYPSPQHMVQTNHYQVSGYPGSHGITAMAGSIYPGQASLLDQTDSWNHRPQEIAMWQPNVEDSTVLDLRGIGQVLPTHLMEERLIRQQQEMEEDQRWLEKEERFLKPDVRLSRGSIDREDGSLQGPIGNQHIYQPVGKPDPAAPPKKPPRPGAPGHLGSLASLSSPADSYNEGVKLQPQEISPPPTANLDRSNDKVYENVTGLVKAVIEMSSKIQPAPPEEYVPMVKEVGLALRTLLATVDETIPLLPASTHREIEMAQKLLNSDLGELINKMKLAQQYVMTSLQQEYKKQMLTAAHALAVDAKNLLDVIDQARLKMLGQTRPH
Sequence of Fibroblast growth factor 2 (Homo sapiens) (P09038 whole entry, looked up): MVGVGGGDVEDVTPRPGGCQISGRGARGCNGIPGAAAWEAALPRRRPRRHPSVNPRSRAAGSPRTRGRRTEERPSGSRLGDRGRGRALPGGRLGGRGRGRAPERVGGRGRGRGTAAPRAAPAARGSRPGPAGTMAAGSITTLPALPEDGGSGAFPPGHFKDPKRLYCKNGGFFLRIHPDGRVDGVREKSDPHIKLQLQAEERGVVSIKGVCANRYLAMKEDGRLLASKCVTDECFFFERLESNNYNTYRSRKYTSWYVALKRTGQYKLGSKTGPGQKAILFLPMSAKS
Sequence of Follistatin (Homo sapiens) (P19883 whole entry, looked up): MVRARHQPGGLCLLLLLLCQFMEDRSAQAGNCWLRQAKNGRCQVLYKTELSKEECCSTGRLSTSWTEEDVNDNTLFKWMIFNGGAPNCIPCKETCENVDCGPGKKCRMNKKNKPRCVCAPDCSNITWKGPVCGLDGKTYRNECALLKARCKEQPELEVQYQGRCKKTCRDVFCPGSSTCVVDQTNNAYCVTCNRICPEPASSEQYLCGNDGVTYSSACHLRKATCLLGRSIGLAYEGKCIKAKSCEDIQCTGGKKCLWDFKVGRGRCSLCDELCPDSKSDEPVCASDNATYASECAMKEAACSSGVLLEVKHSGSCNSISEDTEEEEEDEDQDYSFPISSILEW
Sequence of Luciferin 4-monooxygenase (Photinus pyralis) (P08659 whole entry, looked up): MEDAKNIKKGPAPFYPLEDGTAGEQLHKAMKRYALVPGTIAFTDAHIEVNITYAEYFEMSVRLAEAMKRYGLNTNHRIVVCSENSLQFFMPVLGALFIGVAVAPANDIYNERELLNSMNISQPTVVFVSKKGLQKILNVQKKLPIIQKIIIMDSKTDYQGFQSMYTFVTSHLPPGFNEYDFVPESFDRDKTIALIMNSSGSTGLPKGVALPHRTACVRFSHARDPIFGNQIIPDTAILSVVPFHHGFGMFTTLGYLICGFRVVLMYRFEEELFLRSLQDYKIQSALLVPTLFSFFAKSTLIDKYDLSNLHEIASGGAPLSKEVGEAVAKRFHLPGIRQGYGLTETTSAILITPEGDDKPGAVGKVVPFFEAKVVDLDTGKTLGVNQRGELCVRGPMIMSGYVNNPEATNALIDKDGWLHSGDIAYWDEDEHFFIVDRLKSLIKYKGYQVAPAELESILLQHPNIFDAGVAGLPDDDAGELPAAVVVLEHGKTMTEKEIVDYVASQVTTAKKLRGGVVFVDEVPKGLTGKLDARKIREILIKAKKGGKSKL

In the case of `COCCCNC(=O)[C@@H]1c2ccccc2C(=O)N(Cc2cc(C(F)(F)F)cc(C(F)(F)F)c2)[C@H]1c1ccc(CO)cc1`, the composite z-score in [1] is 0.358; in experiment [2], 0.6; in experiment [3] it was 0.358; in [4], -0.788; in [5], 0.144; in experiment [6], 0.188. Further, the composite z-score with Lefty1 is 0.174; in [8], -0.672. The results for the z-score in experiment [7] and in experiment [9] were 0.983 and 0.0036 (inactive), respectively.

With `CC(C)C(=C=CC[C@@H](O)c1ccc(OCCO)cc1)CCO`, the composite z-score in experiment [1] was -0.171; in experiment [2], -0.744; in experiment [3], -0.397; in [4], 0.114; in experiment [5], 1.26; in [6] it was 1.25. Moreover, the composite z-score in the experiment on Lefty1 was 0.607; in experiment [8], -0.154. Further, the z-score is 0.451 in experiment [7] and -0.426 (inactive) in [9].

Regarding `C=CC[C@]1(C(=O)NCCCOC)N=C(c2ccc(OCCCO)cc2)O[C@H]1c1ccccc1`, the composite z-score was 1.19 in experiment [1]; 1.21 in experiment [2]; 0.0442 in experiment [3]; -0.922 in experiment [4]; 1.29 in experiment [5]; -0.9 in experiment [6]. In addition, the composite z-score was -0.689 with Lefty1 and 0.566 in [8]. For the same compound, the results for the z-score in experiment [7] and in experiment [9] were 0.266 and 0.436 (inactive), respectively.

Take `C=CC[C@@]1(C(=O)N(C)C)N=C(c2ccc(OCCCO)cc2)O[C@@H]1c1ccccc1`: the composite z-score in experiment [1] was determined as 2.63; in experiment [2], 1.24; in experiment [3], 0.356; in experiment [4], 0.3; in experiment [5] it was 0.0236; in experiment [6] it was 0.298. The composite z-score is -0.68 in the experiment with Lefty1 and 1.02 in [8]. Moreover, the results for the z-score in experiment [7] and in experiment [9] were -0.324 and 0.213 (inactive), respectively.

`CCCCNC(=O)c1ccc(C#C[Si](C)(C)C)c(OC(C)=O)c1`: the composite z-score in experiment [1] was 0.312; in experiment [2], 0.689; in experiment [3], 0.193; in experiment [4], 0.0903; in experiment [5] it was 0.389; in experiment [6], 0.326. In addition, the composite z-score in the experiment with Lefty1 was 0.479; in experiment [8] it was -0.0014. Also, the z-score in experiment [7] was -1.35; in [9], 0.229 (inactive).

As to `CCC(CC)C(O)C1C=CC2C(=O)N(C)C(=O)C2N1N1CCCCC1` (stereo not given), the composite z-score in experiment [1] is 2.05; in experiment [2], 1.23; in experiment [3], -0.0333; in [4] it was 0.967; in experiment [5], 1.33; in experiment [6] it was 0.406. The composite z-score in the experiment on Lefty1 came out at 0.831; in experiment [8], 1.12. The z-score in [7] is 0.309; in experiment [9], -0.203 (inactive).

As to `CCOC(=O)C1=C(C(=O)OCC)N(S(=O)(=O)CC[Si](C)(C)C)[C@H](c2ccccc2)CC1`, the composite z-score in experiment [1] was 0.171; in [2] it was 1.17; in experiment [3] it was -0.069; in [4] it was 0.837; in experiment [5], 0.761; in [6] it was -0.0502. Further, the figures for the composite z-score (in the experiment on Lefty1; in experiment [8]) were 0.566 and 1.1, respectively. Also, the z-score was 2.54 in experiment [7] and 1.01 (inactive) in experiment [9].

Regarding `COCCOC(=O)N1C(=O)[C@@]2(c3cc(C#Cc4ccc(OC)cc4)ccc31)[C@H](C(=O)Nc1nc3ccccc3s1)[C@H]1C(=O)O[C@H](c3ccccc3)[C@H](c3ccccc3)N1[C@@H]2c1ccccc1OCCO`, the composite z-score is 0.484 in experiment [1]; 1.05 in experiment [2]; 0.0699 in experiment [3]; 0.922 in experiment [4]; 1.32 in [5]; 1.04 in experiment [6]. The values for the composite z-score (in the experiment on Lefty1; in experiment [8]) were 0.973 and 0.883, respectively. Further, the z-score in experiment [7] was -1.75; in experiment [9], -1.76 (inactive).

For the compound `COc1cc2c(cc1O)C(C1CC1)N(Cc1ccc([N+](=O)[O-])o1)CC2` (stereo not given), the composite z-score in [1] is 0.852; in experiment [2], 1.12; in [3], 0.325; in [4] it was 0.577; in experiment [5], 0.361; in experiment [6] it was -0.0629. The composite z-score with Lefty1 was -0.546; in experiment [8], 1.06. Moreover, the figures for the z-score in [7] and in [9] were -0.184 and -0.924 (inactive), respectively.

As for `CCC[C@@H]1C=C(C(=O)OCC)[C@H](c2ccccc2)N1S(=O)(=O)c1ccc(C)cc1`, the composite z-score in experiment [1] was found to be 0.796; in [2] it was 1.14; in experiment [3], 0.898; in [4] it was 0.979; in [5], 0.947; in experiment [6], 0.538. For the same compound, the composite z-score in the experiment on Lefty1 stood at 0.565; in experiment [8], 1.2. Besides, the values for the z-score in [7] and in [9] were 2.03 and 1.41 (inactive), respectively.

In the case of `CCOC(=O)C1=CC[C@@H](c2ccccc2)N(S(=O)(=O)c2ccc(C)cc2)[C@H]1C#N`, the composite z-score was 0.806 in experiment [1]; 1.2 in experiment [2]; 0.721 in [3]; 0.986 in [4]; -0.33 in experiment [5]; -0.162 in experiment [6]. Further, the composite z-score is -0.565 with Lefty1 and 0.517 in [8]. Further, the z-score in [7] is -0.604; in [9], -0.227 (inactive).

On to `C[C@H]1C2[C@H](Cc3ccccc3)NC(=O)[C@]23C(=O)NCC(=O)N2CCC[C@H]2C(=O)NC/C=C\C/C=C/C3[C@@H]2O[C@]12C` (stereo not given in full), for which the composite z-score is -0.151 in experiment [1]; -0.0402 in experiment [2]; -0.258 in experiment [3]; -0.454 in [4]; 0.278 in experiment [5]; 1.1 in experiment [6]. Besides, the composite z-score was 0.0393 in the experiment on Lefty1 and -0.121 in experiment [8]. Also, the z-score in experiment [7] was 0.546; in experiment [9] it was -1.25 (inactive).

In the case of `N#Cc1ccc(C(O)C2C=CC3C(=O)N(c4ccccc4)C(=O)C3N2Nc2ccc([N+](=O)[O-])cc2)cc1` (stereo not given), the composite z-score was 2.33 in experiment [1]; 1.25 in experiment [2]; 0.895 in [3]; 0.991 in [4]; 0.499 in experiment [5]; -0.207 in experiment [6]. For the same compound, the composite z-score with Lefty1 is -0.44; in experiment [8] it was 1.4. Besides, the z-score in [7] was -2.34; in [9], 0.279 (inactive).

As for `CCCCC(O)C1C=CC2C(=O)N(C)C(=O)C2N1Nc1ccccc1` (stereo not given), the composite z-score was 1.86 in experiment [1]; 0.603 in experiment [2]; 0.383 in experiment [3]; 0.416 in experiment [4]; 0.0471 in [5]; -0.614 in [6]. For the same compound, the composite z-score is -0.291 with Lefty1 and 0.0187 in experiment [8]. Further, the z-score in experiment [7] was -0.771; in experiment [9], 0.16 (inactive).

Regarding `C#CCN([C@H](/C=C/C1CC1)[C@@H](O)Cc1ccccc1)[C@@H](Cc1ccccc1)C(=O)OC`, the composite z-score is 0.482 in experiment [1]; -0.517 in experiment [2]; -0.113 in [3]; -0.408 in experiment [4]; 0.794 in experiment [5]; -0.182 in experiment [6]. Also, the values for the composite z-score (in the experiment with Lefty1; in [8]) were 0.683 and -0.34, respectively. The z-score in [7] is 3.47; in [9], 0.778 (inactive).

Take `COc1ccc(C(O)C2C=CC3C(=O)N(C)C(=O)C3N2Nc2ccc([N+](=O)[O-])cc2[N+](=O)[O-])cc1OCc1ccccc1` (stereo not given): the composite z-score was 1.05 in [1]; 1.19 in [2]; 0.368 in experiment [3]; 0.545 in experiment [4]; 0.699 in experiment [5]; -0.0627 in experiment [6]. Besides, the composite z-score in the experiment with Lefty1 came out at 0.0695; in experiment [8], 1.15. Besides, the z-score in experiment [7] is 0.552; in [9], 0.0945 (inactive).

Values taken from PubChem BioAssay.
